Compound activity as filed in PubChem BioAssay.
Hck Nef HTS – human Hck-Nef kinase inhibition; Recombinant Hck-YEEI plus Nef, Z-Lyte FRET kinase assay; inhibition, % at 20 µM; 0.68% of 220,000 active; AID 463187;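 active = Hck-Nef kinase inhibition above about 50%, limit read from the data; inactive = inhibition below that limit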;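 also: 0% = DMSO with Hck plus Nef and 100% = Hck alone without Nef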
Mcl1 Noxa PPI – Mcl-1/Noxa interaction inhibition; Q07820; TR-FRET Mcl-1/Noxa peptide binding, 2 h; inhibition, % at 21.7 µM; 1.5% of 220,000 active; AID 1022;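 active = compounds that cut the protein-peptide binding signal by more than 50% relative to plate controls in a single-dose test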;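 also: His-tagged Mcl-1 with rhodamine Noxa BH3 peptide and terbium anti-His antibody; 0% = Mcl-1 plus Noxa peptide wells and 100% = peptide-only wells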
Mcl1 Bid PPI – disrupts binding of human Mcl-1 to Bid peptide; TR-FRET Mcl-1/Bid-Dy647 peptide binding, 1536-well; 0.97% of 220,000 active; AID 1021; inhibition, % at 21.7 µM;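 active = compounds that cut the binding signal by more than half at the single screening dose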;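 also: His-tagged Mcl-1 with europium anti-His antibody binding Bid BH3 peptide; 0% = Mcl-1 plus peptide wells and 100% = peptide-only wells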
14-3-3 Bad PPI – disrupts binding of bovine 14-3-3 zeta to phospho-Bad peptide; P63103; TR-FRET 14-3-3zeta/Dy647-pBad peptide displacement, 1 h; inhibition, % at 21.7 µM; 0.71% of 220,000 active; AID 781;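 active = inhibition above about 70%, limit read from the data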;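 also: 0% = full 14-3-3 plus peptide FRET controls and 100% = background without 14-3-3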
Target sequence (P63103 whole entry, looked up): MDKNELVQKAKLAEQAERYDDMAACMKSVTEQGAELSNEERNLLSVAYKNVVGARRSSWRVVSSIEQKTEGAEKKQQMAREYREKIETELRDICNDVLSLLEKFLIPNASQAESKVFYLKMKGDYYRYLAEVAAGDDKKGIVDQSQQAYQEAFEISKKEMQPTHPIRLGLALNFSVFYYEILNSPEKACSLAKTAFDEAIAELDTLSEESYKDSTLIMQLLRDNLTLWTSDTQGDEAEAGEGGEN
eIF4E 4G PPI – inhibitors of eIF4E and eIF4G interaction in translation initiation; P63073+Q04637; TR-FRET eIF4E-eIF4GI(517-606) binding, 2 h; inhibition, % at 21.7 µM; 0.37% of 220,000 active;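 active = inhibition above about 30%, limit read from the data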;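 also: 0% = full FRET control wells and 100% = background wells lacking eIF4GI fragment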
Bim-Mcl-1 – disrupts Bim peptide binding to human Mcl-1 | 0.1% of 190,000 active | Q07820 | Bead-based flow cytometry, Bim peptide-Mcl-1 binding | inhibition, % at 10 µM; in the data active = inhibition above about 40%;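 also: 0% = no compound tracer wells and 100% = peptide blocker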
The depositor's hits bear a star; . = no result shown; [ ] = another dose, or the depositor's remark. Shown are actives, neighbours in structure and some others; about 3.5% of the full set was active somewhere.

SMILES	Hck Nef HTS	Mcl1 Noxa PPI	Mcl1 Bid PPI	14-3-3 Bad PPI	eIF4E 4G PPI	Bim-Mcl-1
Cc1csc(=Nc2ccccc2)n1Cc1ccco1	-0.3	21.5	6.3	3.4	-0.8	-2.0
O=C(c1ccccc1)c1ccc2nc(N3CCN(C(=O)c4ccco4)CC3)c3nncn3c2c1	11.2	55.8*	6.2	0.9	0.8	0.0
Cc1ccccc1Nc1nc(=O)c2cc([N+](=O)[O-])ccc2s1	2.8	24.7	-7.3	3.4	1.1	-2.0
COc1cc(NC(=O)c2ccccc2-c2ccccc2)cc(OC)c1	3.9	-0.3	-18.0	-1.0	19.0	-1.0
CCOc1ccc(-c2nn(-c3ccccc3)cc2/C=C2\SC(=S)N(Cc3ccco3)C2=O)cc1	-0.5	35.6	6.3	3.7	-0.3	-1.0
COCCN1C=C(C(=O)OC)C(c2cc(Br)c(OC)c(OC)c2)C(C(=O)OC)=C1	67.8*	27.7	-18.6	6.8	-4.0	3.0
O=C(CN(Cc1ccc(F)cc1)S(=O)(=O)c1ccccc1)N1CCCCC1	2.3	61.6*	-24.2	4.0	2.8	-3.0
O=C(Nc1ccc(Cl)cc1)Nc1nnc(Cc2ccc([N+](=O)[O-])cc2)s1	4.6	16.2	15.4	29.7	4.1	-18.0
Cn1ncc(SCc2ccccc2)c(Cl)c1=O	8.3	13.9	-17.9	4.3	0.7	.
O=C(CSc1nnc(-c2ccco2)c(-c2ccco2)n1)Nc1ccccc1	-2.9	89.6*	23.1	54.4	19.1	-1.0
Cc1c(NS(=O)(=O)c2cccc(C(=O)OCC(=O)N(C)C3CCCCC3)c2)c(=O)n(-c2ccccc2)n1C	16.5	4.6	-28.1	-5.4	1.1	2.0
COc1ccc2c(c1)SCC/C2=C\CN1C(=O)CCC1=O	3.0	22.9	-8.7	24.6	-30.8	-4.0
CCN(CC)S(=O)(=O)c1ccc(C(=O)Oc2coc(CSc3nc(C)cc(C)n3)cc2=O)cc1	2.9	70.4*	-2.6	-6.2	0.7	1.0
CN(C)c1ccc(NC(=O)Nc2ccc3snnc3c2)cc1	-0.4	92.6*	-67.1	2.9	12.4	5.0
NS(=O)(=O)c1ccc(-c2ccc(/C=C3\SC(=S)N(C4CCS(=O)(=O)C4)C3=O)o2)cc1 (stereo unspecified)	48.0	79.0*	51.1*	2.1	-7.3	.
CCN(CC)c1ccc(/C=N/NC(=O)c2ccc3nc[nH]c3c2)cc1	11.2	25.1	-104.2	2.6	86.9*	.
CCC(C)(C(=O)NC1CCCCC1)N(Cc1ccco1)C(=O)Cc1cccs1 (stereo unspecified)	0.1	1.5	-29.9	4.8	-0.1	1.0
COc1cccc2cc(C(=O)Oc3ccc(NC(C)=O)cc3)c(=O)oc12	0.8	-0.7	94.3*	14.2	0.4	2.0
O=C(OC1CCc2ccccc2C1=O)c1ccccc1O (stereo unspecified)	0.3	6.4	54.5*	-7.4	3.6	0.0
COC(=O)/C(=N/Nc1ccc(C)cc1)N1CCCc2ccccc21	-0.4	-2.5	-95.0	4.2	-0.1	-3.0
CC(C)CNC(=S)N1CCC(NC(=O)c2ccco2)CC1	-1.6	-5.0	-33.2	1.8	0.6	2.0
CO/N=C/C(C#N)c1ncc(C(F)(F)F)cc1Cl (stereo unspecified)	0.6	16.5	-16.0	3.0	83.3*	-1.0
CCOC(=O)C1=C(O)/C(=C/c2cc(OC)c(O)c(OC)c2)SC1=Nc1ccc(OC)cc1	2.2	74.6*	-3.7	2.5	-1.1	-1.0
CCc1nc2c(c(=O)[nH]1)C1(CCCC1)Cc1ccccc1-2	4.3	5.0	-4.9	3.4	2.8	3.0
NS(=O)(=O)c1ccc(C(=O)Nc2ccc(-c3nc4cccnc4s3)cc2)cc1	23.2	48.7	52.1*	8.4	-10.8	.
N#C/C(=C\C1=C(N2CCOCC2)C(=C\c2ccc(Cl)cc2)/CC1)C(=O)Nc1ccccc1F	13.1	45.4	62.5*	73.3*[fluorescence artefact?]	6.7	2.0
O=c1c(-c2cnn(-c3ccccc3)c2)coc2cc(O)ccc12	5.5	57.4*	4.5	45.7	3.6	-6.0
